TWEAK-Fn14 inh: inhibitors of TWEAK-Fn14 signaling, primary screen, luciferase reporter cells, uHTS | TWEAK-stimulated Fn14 reporter cells, luciferase luminescence, 8 h | inhibition, % at 10 µM | hit rate 2% among 360,000; in the data active = inhibition above about 50%
Peg3 prom inh-1: Peg3 promoter-driven luciferase inhibitors, primary screen, cell-based, HeLa, luciferase luminescence | HeLa PEG-Prom luciferase reporter, overnight | inhibition, % at 20 µM | hit rate 1.7% among 360,000;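 active = inhibition of at least 50% at 20 µM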
KKLEB tox: cytotoxicity in KKLEB CF airway cells, primary screen, cytotoxicity control for CF NF-kB inhibitor project, cell-based, uHTS, fluorescence assay plates; KKLEB CF airway cells viability, ATPlite luminescence, overnight; hits give low values; cells stimulated with P. aeruginosa culture filtrate; activity change (cytotoxicity), % at 5 µM; hit rate 0.36% among 360,000; AID 602141, 2011;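 active = corrected activity change at or below -50% at 5 µM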
CF NFkB block: inhibitors of PAF-induced NF-kB signaling, primary screen, cell-based, GFP fluorescence, uHTS; KKLEB NF-kB-GFP reporter, GFP fluorescence overnight; inhibition, % at 5 µM; hit rate 0.86% among 360,000; AID 588850, 2011;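 active = at least 50% inhibition at 5 µM, scaled per plate between neutral and stimulator controls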;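 also: PAF is a Pseudomonas aeruginosa culture filtrate used as stimulus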
TROY NFkB inh: inhibitors of TROY-driven NF-kB signaling, primary screen, Q293 LMP1-TROYcd cells, NF-kB luciferase, uHTS. Q293 LMP1-TROYcd NF-kB luciferase reporter, 4 h. inhibition, % at 10 µM. hit rate 0.98% among 360,000;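 active = compounds whose plate-normalised and pattern-corrected inhibition of the luciferase reporter signal at the single screening dose is 50% or more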
HIF-2a block: HIF-2a reporter inhibitors, primary screen, luminescence, 786-0 RCC cells; AID 624352, 2012; hit rate 0.72% among 360,000; 786-0 RCC cells HIF-2a reporter, luciferase luminescence, overnight; inhibition, % at 18.8 µM;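 active = inhibition of the luminescence signal of 40% or more relative to plate controls, in a single-dose primary screen at 18.75 µM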
Peg3 prom inh-2: Peg3 promoter reporter inhibitors, retest, confirmation, cell-based, HeLa, luciferase reporter, single concentration. shares compounds with Peg3 prom inh-1. hit rate 84% among 1,300. HeLa PEG-Prom luciferase reporter, luminescence, overnight. inhibition, % at 20 µM;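 active = at 20 µM dose, 40% or more inhibition averaged across four replicates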
CF NFkB inh conf: inhibitors of PAF-induced NF-kB signaling, retest, confirmation, cell-based, GFP fluorescence, single concentration; shares compounds with CF NFkB block; KKLEB CF airway cells, overnight; inhibition, % at 5 µM; hit rate 64% among 1,300; in the data active = inhibition above about 40%;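 also: stimulus PAF is a Pseudomonas aeruginosa filtrate and not platelet activating factor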
Mdm2-MdmX confirm: retested Mdm2-MdmX interaction blockers, confirmation, cell-based, luminescence, single concentration, set 2; shares compounds with HIF-2a block; SaOS-2 split-luciferase Mdm2/MdmX complementation; inhibition, % at 8 µM; hit rate 99% among 740;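 active = mean inhibition of the luminescence signal across two replicates at or above 26 percent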
Target sequence (O15151 whole entry, looked up): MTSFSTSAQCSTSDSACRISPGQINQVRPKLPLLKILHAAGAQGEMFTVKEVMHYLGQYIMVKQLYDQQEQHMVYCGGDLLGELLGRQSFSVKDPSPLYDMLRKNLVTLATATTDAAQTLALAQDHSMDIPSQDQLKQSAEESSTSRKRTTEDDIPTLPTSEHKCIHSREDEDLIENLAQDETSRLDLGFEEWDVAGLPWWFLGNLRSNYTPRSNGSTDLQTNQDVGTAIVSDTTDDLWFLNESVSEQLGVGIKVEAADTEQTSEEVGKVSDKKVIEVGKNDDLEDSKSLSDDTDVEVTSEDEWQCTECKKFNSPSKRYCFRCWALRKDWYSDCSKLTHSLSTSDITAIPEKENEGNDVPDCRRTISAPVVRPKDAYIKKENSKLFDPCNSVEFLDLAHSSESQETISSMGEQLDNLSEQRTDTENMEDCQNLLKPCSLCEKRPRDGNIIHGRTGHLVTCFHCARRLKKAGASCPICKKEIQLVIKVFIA
Target sequence (Q00987 whole entry, looked up): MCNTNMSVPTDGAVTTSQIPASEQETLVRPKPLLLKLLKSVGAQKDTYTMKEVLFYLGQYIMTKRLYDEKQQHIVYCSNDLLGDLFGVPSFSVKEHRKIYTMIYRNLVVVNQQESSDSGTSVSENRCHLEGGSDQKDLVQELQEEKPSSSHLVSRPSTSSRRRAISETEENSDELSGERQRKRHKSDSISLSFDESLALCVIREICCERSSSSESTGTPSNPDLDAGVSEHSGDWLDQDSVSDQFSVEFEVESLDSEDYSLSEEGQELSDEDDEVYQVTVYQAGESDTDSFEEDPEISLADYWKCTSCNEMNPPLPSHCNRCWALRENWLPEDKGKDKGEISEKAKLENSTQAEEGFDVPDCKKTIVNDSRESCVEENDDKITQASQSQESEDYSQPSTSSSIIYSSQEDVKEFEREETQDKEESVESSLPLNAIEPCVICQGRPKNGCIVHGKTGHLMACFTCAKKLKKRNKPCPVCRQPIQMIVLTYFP
HIF-2a conf: HIF-2a reporter inhibitor retest, confirmation, luminescence, 786-0 RCC cells; shares compounds with HIF-2a block; HIF-2a luciferase reporter luminescence, overnight; inhibition, % at 18.8 µM; hit rate 56% among 1,800;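 active = mean inhibition across four replicates of at least 40 percent at the single tested concentration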
HIF-1a cs: HIF-1a luciferase reporter signal reduction – MiaPaCa-2 cells, single concentration, counter-screen for HIF-2a inhibitor project, confirmation; inhibition, % at 18.8 µM; hit rate 72% among 1,800; AID 651589, 2012; shares compounds with HIF-2a block; MiaPaCa-2 HIF-1a luciferase reporter, desferoxamine, overnight;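 active = mean inhibition of the reporter signal across four replicates at the single tested dose of 50% or more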
Numbers stand for hits; - = inactive; . = no result given. Only some compounds are listed: those with a hit (about 4% of all), similar ones and a draw of the others.

SMILES | TWEAK-Fn14 inh | Peg3 prom inh-1 | KKLEB tox | CF NFkB block | TROY NFkB inh | HIF-2a block | Peg3 prom inh-2 | HIF-2a conf | HIF-1a cs | others
Cc1nc2cc(-c3ccccc3)sc2c(=O)n1N | 95 | 90 | - | - | 79 | 75 | 79 | 88 | 77
CC(C)(C)c1ccc(C(=O)O/N=C(\N)c2ccccn2)cc1 | 103 | 111 | - | - | 89 | 82 | 99 | 85 | 84
CCOC(=O)c1c(NC(C)=O)sc2c(OCC(O)CNC(C)(C)C)c(Br)ccc12 (centres undefined) | - | 108 | - | - | - | - | 99 | . | . | Mdm2-MdmX confirm=103
CCCCn1c(N)c(N(CC)C(=O)c2c(C)noc2C)c(=O)[nH]c1=O | - | - | - | - | - | - | . | . | .
CCc1nc2c(OCc3cc(Cl)cc(Cl)c3)cccn2c1N(C)C(=O)CC(C)C | - | - | - | - | - | - | . | . | .
Cc1cnc(NC(=O)Nc2ccccc2)c(C)n1 | - | - | - | - | - | - | . | . | .
Cc1ccc(S(=O)(=O)NC(C)CCc2ccccc2)cc1C(N)=O (centres undefined) | - | - | - | - | - | - | . | . | .
CN1/C(=C\C(=O)c2cccnc2)C(C)(C)c2ccccc21 | - | - | - | - | - | - | . | . | .
COc1ccc(NC(=O)c2cc(-c3cc(Cl)ccc3C)n[nH]2)cn1 | - | - | - | - | - | - | . | . | .
Cc1cc(C)c2sc(NNC(=O)c3ccc(S(=O)(=O)N4CCc5ccccc5C4)cc3)nc2c1 | - | 59 | - | - | - | - | 76 | . | . | Mdm2-MdmX confirm=87
c1ccc2c(c1)cnc1ccccc12 | - | - | - | - | - | - | . | . | .
CC(=O)c1cccc(-c2csc3ncnc(Sc4nnnn4C)c23)c1 | 75 | 87 | - | 71 | - | 49 | 85 | 44 | 99 | CF NFkB inh conf=-
COc1ccc(-c2cc3nc(C)n(N)c(=O)c3s2)cc1 | 101 | 95 | - | - | 81 | 87 | 95 | . | . | Mdm2-MdmX confirm=95
Cc1ccc(S(=O)(=O)NC23CC4CC(CC(C4)C2)C3)cc1 | - | - | - | - | - | - | . | . | .
COc1ccc(Cc2nnc(NC(=O)CS(=O)(=O)Cc3ccccc3)s2)cc1 | - | - | - | - | - | - | . | . | .
CCCN1C=CC(=C2C(=O)c3ccccc3C2=O)C=C1 | 71 | 105 | -61 | - | 73 | 90 | 94 | . | . | Mdm2-MdmX confirm=99
O=S(=O)(Nc1cccc2ncccc12)c1cccs1 | 107 | 103 | - | - | 65 | 65 | 97 | . | . | Mdm2-MdmX confirm=103
COc1cc(/C=C/c2nc3ccccc3c(=O)[nH]2)cc(Cl)c1O | - | - | - | - | - | - | . | . | .
CCN(CCNC(=O)c1ccc(C#N)cc1)c1cccc(C)c1 | - | - | - | - | - | - | . | . | .
C=CCNC(=O)c1ccc(CSc2nc3ccccc3s2)cc1 | - | - | - | - | - | - | . | . | .
O=S(=O)(Nc1cccc2cccnc12)c1ccccc1 | 101 | 103 | - | 78 | - | 58 | 99 | 62 | - | CF NFkB inh conf=109;Mdm2-MdmX confirm=102
COc1ccc(-c2csc(N(CCCN(C)C)C(=O)c3ccc(OC)c(OC)c3)n2)cc1 | - | - | - | - | - | - | . | . | .
C(=NNc1ccc2ccccc2n1)c1ccccn1 | 101 | 76 | -52 | - | 83 | 69 | 78 | 81 | -
COCCn1c(C)cc(C(=O)CSc2nnc3ccccn23)c1C | - | 64 | - | - | - | 44 | 54 | 76 | -
CCOc1ccc(-c2cc(C(=O)NC3CCCCC3)[nH]n2)c(C)c1 | - | - | - | - | - | - | . | . | .
SMILES | TWEAK-Fn14 inh | Peg3 prom inh-1 | KKLEB tox | CF NFkB block | TROY NFkB inh | HIF-2a block | Peg3 prom inh-2 | HIF-2a conf | HIF-1a cs | others
CCCn1c(C)cc(C(=O)CN2C(=O)c3ccccc3S2(=O)=O)c1C | - | 89 | - | - | - | 91 | 87 | 95 | 95
O=C(O)c1ccc(N/N=C/c2ccc(OC(=O)c3ccccc3Cl)cc2)cc1 | 96 | 64 | - | - | 55 | 81 | 58 | 84 | 80
C[C@H](CO)N1C[C@H](C)[C@H](CN(C)C(=O)Nc2cccc(Oc3ccccn3)c2)OCc2cnnn2CCCC1=O | - | - | - | - | - | - | . | . | .
CCCN(CC(=O)Nc1ccccc1C)C(=O)CCl | - | 64 | - | - | - | - | 46 | . | . | Mdm2-MdmX confirm=95
O=C(/C=C/c1cc(Br)ccc1O)c1ccco1 | 62 | 107 | - | 94 | - | 94 | 99 | 46 | 102
CN(CCC#N)C(=O)COC(=O)c1ccccc1C(=O)c1ccc(Cl)c([N+](=O)[O-])c1 | - | 95 | - | 76 | 55 | 43 | - | - | 68 | CF NFkB inh conf=97
CCSc1nc2ccccc2n1C(=O)/C=C\c1ccc(OC)c(OC)c1 | 91 | 106 | - | 82 | - | 86 | 94 | - | 103 | Mdm2-MdmX confirm=102
Cc1cccc(C)c1NC(=O)c1nc(S(=O)(=O)Cc2ccccc2)ncc1Cl | 74 | 100 | -88 | 95 | 53 | 77 | 97 | 69 | 91
OC[C@@H]1CN(Cc2cccc(C(F)(F)F)c2)C[C@H](n2cnc3c(NCc4ccco4)ncnc32)O1 | - | - | - | - | - | - | . | . | .
COc1ccc2c(c1)CC/C(=C\Nc1ccc3c(c1)OCO3)C2=O | - | - | - | - | - | - | . | . | .
CN(C)S(=O)(=O)c1cccc(NC(=O)CSc2cccc3cccnc23)c1 | - | 102 | - | - | - | 66 | 93 | 75 | -
